Experimental data as given in PubChem BioAssay (NCI).
This is part of a sample that, as a whole, favours compounds with a hit. Of some 83,000 tested, about 20% had one in any assay.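 96-well plates, one dose, 48 hours. Percent growth reported; active if below 10.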 Values without a mark were called inactive. Activity calls are given as the source filed them.

System: NCI/ADR-RES ovarian
Test: NCI-60 one-dose screen, 48 h (100 = growth as untreated, 0 = no growth, -100 = all killed)
Conditions: 10 µM unless noted
Experimental: Growth inhibition of the NCI/ADR-RES human […] tumor cell line is measured as a screen for anti-cancer activity. Cells are grown in 96 well plates and exposed to the test compound for 48 hours. Compounds are tested at a single concentration, which is 10^-5 M for most compounds. The reported endpoint is percent growth (GI% or GIPRCNT), where numbers from 0 - 100% represent growth inhibition, and numbers from -100% - 0 represent cell death. For example, a value of 40 represents 60% growth inhibition. A value of 0 means no net growth occurred over the course of the experiment. A value of -40 indicates 40% of cells at the beginning of the experiment died by the end of the experiment. A value of -100 means all cells are dead at the end of the experiment.
NCI-60 Human Tumor Cell Lines Screen was performed using the standard one-dose NCI protocol, which is described in more detail at https://dtp.cancer.gov/discovery_development/nci-60/default.htm.
Compounds with GIPRCNT values below 10 were considered active. Activity score was based on GIPRCNT using the following formula: […]
Score is 0 for GIPRCNT values of 100 or above, 50 for GIPRCNT values of 0, and 100 for GIPRCNT values of -100.

| SMILES | growth |
| --- | --- |
| O=C1C(Cl)=C(Oc2ccccc2)C(=O)c2ccccc21 | 88.6% |
| COc1ccc(C(=O)Nc2ncc(Cc3ccc(F)cc3)s2)cc1 | 7.08% (active) |
| COC(=O)c1cc(-c2ccccc2)[nH]c1N/N=C/c1c(Cl)cccc1Cl | -16.2% (active) |
| CCOC(=O)c1[nH]c(=O)c2c(C)nc(-c3ccccc3)cc2c1O | 103% |
| CCOC(=O)c1c(C)nc2c(c1N)CC(=O)N2Cc1cc(F)cc(Cl)c1 | 81.2% |
| N#CC1=C(N)Oc2c(sc3c(Br)cccc23)C1c1ccc(F)cc1 (stereo not given) | 9.77% (active) |
| N#CC1CCc2c(c(-c3cn[nH]c3C(F)(F)F)nc3c(F)cc4[nH]ncc4c23)C1 (stereo not given) | 92.4% |
| Cc1nc2c(=O)[nH]c(SCC(=O)Nc3cccc(F)c3)nc2[nH]c1=O | 107% |
| Cc1ccc(NC(=S)NNC(=S)NNc2ccccc2)cc1C | 110% |
| O=C(c1ccc(-c2nc(CSc3nc4ccccc4s3)no2)cc1)N1CCSCC1 | 52.7% |
| C/C(Nc1ccc(Cl)c(Cl)c1)=C1\CCOC1=O | 86.7% |
| N#Cc1c(-c2ccc(Cl)cc2)nc(NN=Cc2cccc(O)c2)nc1N1CCOCC1 | 64.9% |
| CCOC(=O)Cn1c(O)c(N=Nc2ccc(S(N)(=O)=O)cc2)c2cc(Br)ccc21 | 89.7% |
| COc1ccc(C(=O)Nc2ncc(Cc3cccc(Cl)c3)s2)cc1OC | 20.9% |
| O=C(CI)NC1Oc2ccccc2-c2oc(=O)c(-c3ccccc3)cc21 (stereo not given) | 36.7% |
| C=C(C)[C@@H]1CC[C@]2(C(=O)OC)CC[C@]3(C)[C@H](CC[C@@H]4[C@@]5(C)C/C(=C/NC(N)=S)C(=O)C(C)(C)[C@@H]5CC[C@]43C)[C@@H]12 | 104% |
| CCc1ccc(C(=O)/C=C/C23c4ccccc4C(c4ccccc42)C2C(=O)NC(=O)C23)cc1 (stereo not given) | 4.03% (active) |
| Cn1cccc1C(=O)C1C(c2cccc([N+](=O)[O-])c2)C2C3CCCCC3CN2C12C(=O)Nc1ccc(Cl)cc12 (stereo not given) | 51% |
| Cc1ccc(-c2cc(-c3ccc(Cl)cc3)nc(NC(=O)c3cccnc3)n2)cc1 | 104% |
| CC(C)OC(=O)c1ccc2[nH]c(O)c(C(=Nc3ccc(N(C)C(=O)CN4CCN(C)CC4)cc3)c3ccccc3)c2c1 | 38.4% |

| SMILES | growth |
| --- | --- |
| O=C(O)CCCN1C(=O)/C(=C/C(Cl)=C/c2ccccc2)SC1=S | 3.81% (active) |
| O=C1C(Cl)=C(Nc2ccc(O)cc2)C(=O)N1Cc1ccc(Cl)cc1 | 81.3% |
| CC(=O)OC[C@]12CCC(C)(C)C[C@H]1[C@@]1(O)[C@H](O)C[C@@H]3[C@@]4(C)CCCNC(C)(C)[C@@H]4CC[C@@]3(C)[C@]1(C)CC2 | 113% |
| O=C(Nn1c2c(sc1=NCc1ccccc1)C(=O)c1ccccc1C2=O)c1cc2ccc1CCc1ccc(cc1)CC2 | 64.3% |
| O=C(Cc1ccccc1)Nc1nc(O)c(/C=C2\C(=O)C=Cc3ccccc32)s1 | 96.7% |
| COc1ccccc1NC(=O)Cn1cc(CN2CCN(c3ccnc4cc(Cl)ccc34)CC2)nn1 | 91.5% |
| Cc1cc2c(O)c(-c3cccc(Cl)c3)c3sc(=O)oc3c2cc1C | 56.3% |
| C#CCOc1ccc2ncnc(Nc3cccc(NC(=O)C=C)c3)c2c1 | 80.2% |
| CCN1CC(=O)N(/N=C2\C(=O)Nc3ccccc32)C1=S | 103% |
| O=C1/C(=C/c2cccs2)SC(=S)N1CCCN1CCOCC1 | 92.7% |
| COc1cccc(/C=C/C(=O)c2cc3c(N)c(C(=O)Nc4ccccc4)sc3nc2C)c1 | -10.5% (active) |
| N#CC1C=CN(CC(N)=O)c2ccc3cccnc3c21 (stereo not given) | 105% |
| Cc1nc2ncnc(Cl)c2[nH]1 | 108% |
| CC(=O)N1N=C(c2ccc(Nc3nc(Nc4ccc(Cl)cc4)nc(Nc4ccc(Cl)cc4)n3)cc2)CC1c1ccco1 (stereo not given) | 93.5% |
| COc1ccc(/C=C2\C(=O)N=C3N2NC(c2cc(Br)ccc2O)C=C(C)N3c2ccccc2)cc1 (stereo not given) | 93.9% |
| CN1C(=O)/C(=C/c2ccc(C(=O)Nc3ncc(Cc4ccc(Cl)cc4)s3)cc2)SC1=S | 37.5% |
| O=C1/C(=C/c2ccc(-c3ccc(Br)cc3)o2)SC(=S)N1CCc1ccc(O)cc1 | 81.7% |
| CCCC(=O)NC(c1ccc2c(c1)OCO2)c1ccc2cccnc2c1O (stereo not given) | 3.18% (active) |
| O=C1NC(=O)c2c1c1c3ccccc3ccc1c1[nH]c3ccc(Br)cc3c21 | 3.52% (active) |
| O=C1N(Cc2ccccc2Cl)c2ccccc2C12NN=C(c1cccc(Cl)c1)S2 (stereo not given) | -17% (active) |
